From PubChem
HP1b binding inh – HP1-beta chromodomain-methylated histone interaction inhibition; P83916; AlphaScreen HP1-beta / biotin-H3K9me3 peptide binding; Potency, µM (titrated, usually from 114 µM), without a hit: top-dose activity change, negative = inhibition, actives largely listed as inhibitors; 390,000 compounds, 0.56% hits; note: nearly all actives have a fitted effect of over 70% in size
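HP1-beta protein (50 nM final) preincubated 30 min at room temperature with biotinylated H3(1-18)K9me3 peptide (50 nM) in PBS pH 7.4, 0.01% Tween-20, then compound added for 30 min. AlphaScreen streptavidin donor/nickel chelate acceptor beads (10 ug/mL final), 30 min dark, luminescence read.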
BAZ2B block – BAZ2B (human) inhibition; AID 504333; AlphaScreen BAZ2B-H3K14Ac peptide displacement; 360,000 compounds, 4.4% hits; Q9UIF8; Potency, µM (titrated, usually from 114 µM), without a hit: at the top dose activity change, negative = inhibition, usual class: inhibitors; note: % is set by controls: 0 for no effect and ±100 for the full control effect; nearly all actives have a fitted effect of over 60% in size
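AlphaScreen luminescence quantifies BAZ2B engagement of H3K14Ac peptide; the protein and biotinylated peptide are both at 50 nM final, buffer PBS pH 7.4 with 0.01% Tween-20, all steps at room temperature.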
JMJD2A Tudor – inhibitors of human JMJD2A Tudor domain | O75164 | AlphaScreen JMJD2A-Tudor / H3K4me3 peptide binding | 390,000 compounds, 4.4% hits | Potency, µM (series often up to 114 µM), inactives show top-dose activity change, negative = inhibition, hits mostly inhibitors; note: % is set by controls: 0 for no effect and ±100 for the full control effect; nearly all actives have a fitted effect of over 50% in size
L3MBTL1 inh – blocks human L3MBTL1; Q9Y468; AlphaScreen L3MBTL1–H3K9me1 peptide binding; Potency, µM (top dose mostly 57.1 µM), for inactives: at the top dose activity, negative = inhibition, actives largely listed as inhibitors; 230,000 compounds, 0.66% hits; AID 485360; note: % is set by controls: 0 for no effect and ±100 for the full control effect; nearly all actives have a fitted effect of over 60% in size
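L3MBTL1 50 nM + b-AHA-H3(1-15)K9me1 75 nM, 30 min RT; compound added, 30 min RT; streptavidin donor/Ni-chelate acceptor beads 10 ug/mL each final, 30 min RT dark; AlphaScreen read.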
G9a inh – blocks human histone lysine methyltransferase G9a; Q96KQ7; Potency, µM (top dose mostly 102 µM), inactives show at the highest dose activity, negative = inhibition, actives largely listed as inhibitors; G9a H3K9 monomethylation, AlphaScreen, 2 h; 350,000 compounds, 8.8% hits; note: % is set by controls: 0 for no effect and ±100 for the full control effect; nearly all actives have a fitted effect of over 75% in size
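Enzyme 20 nM + cpd, 15 min RT; add b-H3K9 pep 500 nM / SAM 20 uM; 2 h RT; anti-H3K9me1 Ab 0.5 ug/mL + SA donor / anti-rabbit acceptor beads 20 ug/mL each, 10 min; AlphaScreen read.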
Sfp PPTase inh – inhibitors of Bacillus subtilis Sfp phosphopantetheinyl transferase; Biochemical Sfp PPTase activity, qHTS; Potency, µM, without a hit: largest response in the series, negative = inhibition, hits mostly inhibitors; 310,000 compounds, 3.5% hits;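 note: the enzyme is Sfp with the accession as filed and its product quenches rhodamine fluorescence; 0% = enzyme reaction without inhibitor and -100% = no enzyme wells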
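Step 1, compound plus 15 nM Sfp-PPTase, 15 min, room temperature. Step 2, add rhodamine-CoA (5 uM) and BHQ-2-YbbR (12.5 uM). Step 3, read 525/598 nm fluorescence at 0 and 30 min.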
* = called active by the depositor; ! = repeats disagree; [ ] = dose if it differs, or a comment. Sampled rows, rich in hits. Any-hit rate of the full collection: about 12%. Calls come from the whole dose curve; as a rule, active = well fitted curve in the direction sought with a large enough effect; inconclusive = small, poorly fitted or top-dose-only effect, or another doubt; inactive = no such curve, though single readings can be large; an effect the other way counts as inactive or inconclusive. Potency is the fitted concentration of half-maximal effect.

Screening O=C(NNC(=S)Nc1ccc(Cl)cc1)c1ccccc1 returned HP1b binding inh 1%, BAZ2B block 1%, JMJD2A Tudor -16%, G9a inh 35µM* and Sfp PPTase inh 3%.
`CC(C)(C)c1cc[n+](/C(C(=S)Nc2ccccc2F)=C(/[O-])c2ccc3c(c2)OCCO3)cc1` gave HP1b binding inh -21%, BAZ2B block 35µM*, JMJD2A Tudor inconclusive, G9a inh inconclusive and Sfp PPTase inh 20µM*.
`Cc1cc(=O)n(C)c(=O)n1CCCCCN1CCCC1` gave HP1b binding inh inconclusive, BAZ2B block 50µM*, JMJD2A Tudor 2.5µM*, L3MBTL1 inh 28µM*, G9a inh inconclusive and Sfp PPTase inh -22%.
Screening COC(=O)c1cc(O)cc(OC)c1Oc1cc(C)cc(O)c1C(=O)O returned HP1b binding inh inconclusive, BAZ2B block 8.9µM*, JMJD2A Tudor 20µM*, G9a inh inconclusive and Sfp PPTase inh 56µM*.
CC(C)[C@]1(c2ccccc2)ON(c2ccccc2C(F)(F)F)C1=O was read as BAZ2B block 94%, L3MBTL1 inh 40% and G9a inh 12%[0.501 µM].
CN(C)CCn1c(=O)n(Cc2ccco2)c(=O)c2c3c(sc21)CCCCC3 was read as HP1b binding inh 9%, BAZ2B block inconclusive, JMJD2A Tudor inconclusive, L3MBTL1 inh -10%, G9a inh inconclusive and Sfp PPTase inh 2%.
`Cc1ccc2nc(-c3ccc(Cl)cc3)cc(C(=O)OCC(=O)c3ccccc3)c2c1` gave HP1b binding inh 44%, BAZ2B block -1%, JMJD2A Tudor 3% and G9a inh 43%[59 µM].
CCOc1ccc(C2C(C(=O)c3ccc(C)o3)=C(O)C(=O)N2CCN2CCOCC2)cc1OC (stereo not drawn) was read as HP1b binding inh 39%, BAZ2B block inconclusive, JMJD2A Tudor 28µM*, L3MBTL1 inh -2%, G9a inh 18µM* and Sfp PPTase inh -11%.
For CC(=O)NCc1ccc(S(=O)(=O)N/N=C/c2ccccc2)cc1 the results were HP1b binding inh 49%, BAZ2B block -19%, JMJD2A Tudor 2%, L3MBTL1 inh -4%, G9a inh 3.2µM* and Sfp PPTase inh -1%.
For COc1cc(N)c2ncccc2c1OC the results were HP1b binding inh -11% and JMJD2A Tudor -28%.
Cc1ccc(-n2c(Cc3cccs3)nnc2SCC(N)=O)cc1 was read as HP1b binding inh 5%, BAZ2B block 4%, JMJD2A Tudor 1%, G9a inh 17%[12.7 µM] and Sfp PPTase inh 12%.
Cc1ccccc1NC(=O)C1c2cccc[n+]2CC(=O)N1Cc1ccc2c(c1)OCO2 (stereo not drawn) was read as HP1b binding inh 15%, BAZ2B block -21%, JMJD2A Tudor inconclusive, G9a inh 11µM* and Sfp PPTase inh -12%.
Screening CCOc1ccc(S(=O)(=O)N(CC(=O)Nc2cccnc2)c2ccccc2)cc1 returned HP1b binding inh 42%, BAZ2B block -13%, JMJD2A Tudor -6% and G9a inh -28%[59 µM].
For Cc1ccc(NC(=S)NNC(=O)c2nn(C)cc2Cl)cc1 the results were HP1b binding inh 25%, BAZ2B block 18%[57.1 µM], JMJD2A Tudor -9%, L3MBTL1 inh 6%, G9a inh 35µM* and Sfp PPTase inh 11%.
Cc1ccc(Nc2nnc(SCC(=O)N(C)C3CCS(=O)(=O)C3)s2)cc1 (stereo not drawn) was read as HP1b binding inh 18%, BAZ2B block -3%, JMJD2A Tudor -14%, L3MBTL1 inh 1%, G9a inh inconclusive and Sfp PPTase inh 14%.
Screening CC(C)c1nc(CNC(=O)C2CCC(=O)N(CCc3cccc(F)c3)C2)cs1 (stereo not drawn) returned HP1b binding inh 27%, BAZ2B block 1%, JMJD2A Tudor -1%, G9a inh inconclusive and Sfp PPTase inh 17%.
`Cc1cccc(OCC(O)CN2CCNCC2)c1` (stereo not drawn) gave HP1b binding inh 37%, BAZ2B block 1%, JMJD2A Tudor -9%, L3MBTL1 inh 3% and Sfp PPTase inh -1%.
Screening CCCCNCCOc1ccccc1-c1ccccc1 returned HP1b binding inh inconclusive, BAZ2B block inconclusive, JMJD2A Tudor 3.5µM*, L3MBTL1 inh 10%, G9a inh inconclusive and Sfp PPTase inh -3%.
Screening O=c1[nH]c(/C=C/c2ccccc2)c([N+](=O)[O-])c(=O)[nH]1 returned HP1b binding inh 20%, BAZ2B block -4%, JMJD2A Tudor -14%, L3MBTL1 inh 3%, G9a inh -45% and Sfp PPTase inh 0%.
Screening N#Cc1cc([N+](=O)[O-])c2sc(C(N)=O)[n+]([O-])c2c1 returned G9a inh 28µM*.
For COc1ccc(OC)c(/C=C/C(=O)OCC(=O)NCc2cccs2)c1 the results were HP1b binding inh 54%, BAZ2B block 55%, JMJD2A Tudor 29%, L3MBTL1 inh 44% and G9a inh -5%[12.7 µM].
For Cc1ccnc2nc(C(=O)Nc3nnc(CC(C)C)s3)nn12 the results were HP1b binding inh 17%, BAZ2B block -35%, JMJD2A Tudor 45µM*, G9a inh 25µM* and Sfp PPTase inh inconclusive.
O=c1/c(=C/c2ccc(O)cc2)sc2nc3cc(Br)cnc3n12 was read as BAZ2B block -32%, L3MBTL1 inh -13%, G9a inh 10µM* and Sfp PPTase inh inconclusive.
For CCCCCOc1ccc(/C(C)=N/NC2=NCCN2)cc1 the results were HP1b binding inh 33%, BAZ2B block -20%, JMJD2A Tudor -9%, L3MBTL1 inh 10%, G9a inh 8% and Sfp PPTase inh -7%.
Screening COC1CCN(C(=O)c2ccc3oc(C(C)C)nc3c2)CC1 returned HP1b binding inh 36%, BAZ2B block -9%, JMJD2A Tudor -16%, G9a inh -12% and Sfp PPTase inh 14%.
Screening CN(C)c1ccc(O)c2c1CC1CC3[C@@H](N(C)C)C(=O)C(C(N)=O)C(=O)[C@]3(O)C(=O)C1C2=O (stereo partly drawn) returned HP1b binding inh 16% and JMJD2A Tudor 8.9µM*.
For O=[N+]([O-])c1ccc(CN2CCCCCC2)s1 the results were HP1b binding inh 3.2µM*, BAZ2B block 40µM*, JMJD2A Tudor 20µM*, L3MBTL1 inh inconclusive, G9a inh 10µM* and Sfp PPTase inh inconclusive.
